Where “and” joins values, the source holds several entries; their conditions need not be identical. Equal entries are not always repeated.

Chain of C-X-C chemokine receptor type 6 (Homo sapiens) (O00574 whole entry, looked up): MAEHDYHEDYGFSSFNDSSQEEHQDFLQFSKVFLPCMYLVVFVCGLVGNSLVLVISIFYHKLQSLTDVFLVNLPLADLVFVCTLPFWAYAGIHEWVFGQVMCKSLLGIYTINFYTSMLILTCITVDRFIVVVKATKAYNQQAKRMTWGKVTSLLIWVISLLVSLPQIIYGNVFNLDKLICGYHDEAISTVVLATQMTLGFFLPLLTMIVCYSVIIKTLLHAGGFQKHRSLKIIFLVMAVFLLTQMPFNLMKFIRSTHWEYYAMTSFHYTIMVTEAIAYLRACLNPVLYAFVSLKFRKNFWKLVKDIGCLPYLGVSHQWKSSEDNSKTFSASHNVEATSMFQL

This test concerns the target C-X-C chemokine receptor type 6 (Homo sapiens) (UniProt O00574). Description: apelin receptor (APJ) antagonists, SAR follow-up, counter-screen for CXCR6 antagonist project, cell-based, beta-arrestin, DiscoveRx, panel, CHO-K1 (AID 651598). The note with it: CHO-K1 PathHunter beta-arrestin luminescence, antagonist mode; run 4, at 80 µM (top of the series). In general terms: The purpose of a counterscreen is to sort out artefacts and off-target activity.
By inhibition is commonly meant the drop in the measured response relative to a control, in per cent. A higher inhibition goes with a strong effect. Regarding `COc1cc(C(=O)NC2CC3CCCC(C2)N3CC(=O)Nc2ccccc2)cc(OC)c1OC` (stereo not drawn), the inhibition was 88.8% and 51.2% and 29%.

In turn, `COc1cc(C(=O)NC2CCN(CC(=O)Nc3ccccc3)CC2)cc(OC)c1OC` gave an inhibition of 29.6%.

Regarding `COc1cc(C(=O)NC2CC3CCC(C2)N3CC(=O)Nc2ccccc2)cc(OC)c1OC` (stereo not drawn), the inhibition was 45.8% and 2.45%.

The values are drawn from PubChem BioAssay AID651598 (Sanford-Burnham Center for Chemical Genomics, 2012).
